# Screens: PubChem BioAssay, National Center for Advancing Translational Sciences (NCATS)
# Nrf2 activator: activates Nrf2 signaling; AREc32 ARE-luciferase reporter (MCF7-derived line), luminescence, 24 h; Potency, µM (doses to about 46.1 µM), without a hit: at the top dose activation, usual class: activators; hit rate 0.31% among 410,000; AID 624171; further: % of control where 0% means no effect; nearly all actives have a fitted effect of over 65% in size
#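 AREc32 cells carrying an ARE-driven firefly luciferase, 1000 cells/well in OPTI-MEM with 5% FBS, dosed after overnight attachment and incubated 24 hr at 37 deg C. Steady-Glo luminescence read after 30 min at RT.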
# A549 viability: kills or reduces viability of A549 cells in Nrf2 counter-screen | A549 ARE-Fluc cells, CellTiter-Fluor viability, 18-24 h | Potency, µM (titrated, usually from 46 µM), inactives show at the top dose activity change, negative = cytotoxicity, most hits filed as inhibitors | hit rate 0.16% among 390,000; further: on the % scale 0 is the no-effect control and ±100 the full control effect
#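 Cytotoxicity counterscreen: CellTiter-Fluor fluorescence was measured in A549 ARE_Fluc cells after 18-24 h of compound exposure in a concentration series. The subsequent BugLite luminescent read reports ARE-luciferase activity.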
# Nrf2 block: blocks Nrf2 signaling. A549 ARE-Fluc reporter, luciferase luminescence, 18-24 h. Potency, µM (series often up to 46 µM), for inactives: at the top dose activity change, negative = inhibition, most hits filed as inhibitors. hit rate 2.1% among 360,000; further: on the % scale 0 is the no-effect control and ±100 the full control effect; nearly all actives have a fitted effect of over 60% in size
#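 A549 ARE_Fluc cells (5000/well, 5% FBS OPTI-MEM) pre-incubated 2 h, then treated with compounds 18-24 h at 37C/5% CO2 in concentration-response. CellTiter-Fluor viability read first; BugLite luciferase luminescence after 15 min at room temperature gives Nrf2 activity.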
# ELG1 repair inh: ELG1-dependent DNA repair inhibition; hit rate 2.3% among 330,000; AID 504467; Potency, µM (titrated, usually from 46.1 µM), without a hit: top-dose activity change, negative = inhibition, most hits filed as inhibitors; HEK293T ELG1-luciferase reporter, luminescence, 16 h; DNA damage induced by 5-fluorouridine; further: on the % scale 0 is the no-effect control and ±100 the full control effect; nearly all actives have a fitted effect of over 55% in size
#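 DMSO vehicle served as the neutral condition. Each well held 2,000 cells given 5-fluorouridine plus compound; after 16 hr at 37 °C/5% CO2, ONE-Glo was added and luciferase measured 30 min later.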
# An asterisk follows results filed as active; ? = inconclusive; . = not tested or not shown; [ ] = another dose, or the depositor's remark. Sampled rows, rich in hits. Any-hit rate of the full collection: about 3.7%. The call rests on the fitted dose curve; in most records, active means well fitted curve in the direction sought with a large enough effect; inconclusive means small, poorly fitted or top-dose-only effect, or another doubt; inactive means no such curve, though single readings can be large; an effect the other way counts as inactive or inconclusive. Potency means the concentration at half of the fitted maximal effect.
SMILES,Nrf2 activator,A549 viability,Nrf2 block,ELG1 repair inh
CN(CC1CCCO1)S(=O)(=O)c1ccc(C(=O)Nc2nc(-c3ccccn3)cs2)cc1 (stereo not given),1.8%,?,5.17µM*,?
COCc1cc([C@@H]2C[C@H]3CN(c4ccccc4)C(=O)[C@]34CCCN24)ccc1OC,-0.9%,5.7%,3.9%,14.6µM*
COC(=O)c1ccc(-n2nnnc2SCC(=O)Nc2ccccc2F)cc1,-0.8%,7.8%,6.6%,-12.3%
Fc1ccc(C[n+]2csc3ccccc32)cc1,4.9%,0.5%,6.7%,4.6%
CN(CC(=O)Nc1cccc(F)c1)C(=O)c1ccc(-c2cccc(C(F)(F)F)c2)o1,3.5%,-11.9%,?,0.291µM*
COc1ccccc1CNC(=O)c1oc2ccc(S(=O)(=O)N3CCCCC3)cc2c1C,1.1%,10.5%,.,.
O=C(Nc1ccc(Br)cc1)C1CCCN(C2=NS(=O)(=O)c3ccccc32)C1 (stereo not given),0.5%,-14.6%,?,-9.1%
CCOC(=O)c1c(-c2ccccc2)csc1NC(=O)CSc1ccccc1,-0.6%,10.9%,5.6%,-0.7%
O=[N+]([O-])c1ccc(-c2nc(NCC3CCCO3)c3ccccc3n2)cc1 (stereo not given),0.8%,-7.7%,?,8.2µM*
O=C(CCc1ccc(O)c(O)c1)N/N=C/c1ccc2c(c1)OCO2,?,-14.1%,22.0%,5.8µM*
CN(C(=O)COC(=O)/C=C/c1cccc([N+](=O)[O-])c1)C1CCS(=O)(=O)C1 (stereo not given),12.2%,-13.6%,?,13µM*
Cc1sc2ncnc(N3CCC(C(=O)N(C)CC(=O)Nc4ccccc4Cl)CC3)c2c1C,-1.8%,?,23.1µM*,7.3µM*
Cc1ccc(C)c(N2CCN(C(=O)c3ccc(CS(=O)Cc4cccc(Cl)c4)o3)CC2)c1 (stereo not given),0.0%,-8.0%,18.4µM*,-22.8%
COc1ccc(/C=C2/CSC/C(=C/c3ccc(OC)c(OC)c3)C2=O)cc1OC,22.3%,?,5.17µM*,.
O=C(O)CCn1cc(/C=C2\SC(=S)NC2=O)c(-c2ccccc2)n1,-0.3%,?,-13.5%,-3.5%
CCOC(=O)c1cnc2ccc(C(=O)OC)cc2c1NCCc1ccc(OC)c(OC)c1,0.2%,-0.1%,4.3%,14.6µM*
O=C(COC(=O)c1ccc(O)cc1O)Nc1ncc(Cl)cc1Cl,0.4%,-3.6%,10.5%,-1.2%
Cc1cc(C(F)F)n2ncc(C(=O)N3CCc4ccccc4C3)c2n1,-0.7%,-5.3%,.,1.0%
CSc1ccc(OC2(C)CCN(Cc3ccc(-c4ccccn4)cc3)C2)cc1 (stereo not given),0.4%,.,.,.
CC(=O)N1c2ccc(S(=O)(=O)NCCC(=O)NCCc3ccc(Cl)cc3)cc2CC1C (stereo not given),0.2%,-8.3%,20.6µM*,-25.1%
CCOC(=O)Cc1csc(NC(=O)COc2ccccc2)n1,1.7%,-1.1%,?,-1.0%
NS(=O)(=O)c1ccc(NC(=O)COC(=O)C23CC4CC(CC(C4)C2)C3)cc1,-0.1%,-0.1%,9.7%,-0.2%
COc1cccc(Cn2c(NCc3cccnc3)nc3c2c(=O)n(C)c(=O)n3C)c1,-0.1%,-15.3%,?,?
COc1ccc(N(C)S(=O)(=O)c2cccc(C(=O)Nc3ccc(N4CCOCC4)cc3)c2)cc1,-0.3%,0.4%,-13.6%,?
COc1ccc([N+](=O)[O-])cc1NC(=O)CSc1ccc2ccccc2c1,?,-16.4%,18.4µM*,-24.1%
SMILES,Nrf2 activator,A549 viability,Nrf2 block,ELG1 repair inh
CC(=O)N1c2ccc(S(=O)(=O)N3CCCC(C(=O)Nc4ccc(F)cc4)C3)cc2CC1C (stereo not given),2.0%,-10.2%,18.4µM*,?
Cc1ccc(-c2csc3nc(SCC(=O)N(C)C)n(Cc4ccccc4)c(=O)c23)cc1,3.4%,-0.2%,?,20.6µM*
CCn1cc([N+](=O)[O-])c(C(=O)Nc2nc(-c3ccc(C)c(C)c3)c(C)s2)n1,?,-12.7%[1.84 µM],16.4µM*,-4.2%
Cc1c2cnn(CC(=O)Nc3cccc(C(F)(F)F)c3)c(=O)c2c(C)n1Cc1ccccc1Cl,-0.6%,-1.2%,-21.2%,.
COc1ccc(C2/C=C\CN(C(=O)Nc3ccccc3)CC(=O)N2Cc2ccc(F)cc2)cc1 (stereo not given),-0.4%,-0.6%,-8.9%,14.1%
COc1ccc(/C=C2/SC(c3ccc(C)cc3)=NC2=O)cc1OC,15.0%,-0.8%,?,-26.7%
Cc1ccc(-c2noc(-c3ccc(N4CCCC4)c([N+](=O)[O-])c3)n2)cc1,-2.5%,5.2%,?,.
COc1ccc(C2Nc3ccccc3C(=O)N2Cc2cccc3ccccc23)cc1COc1ccc(NC(C)=O)cc1 (stereo not given),.,-1.3%,?,.
Cc1nn(Cc2ccc(C(=O)Nc3ccc(C(=O)OC(C)C)cc3)o2)c(C)c1Cl,4.8%,-11.6%,?,18.4µM*
